For nine molecules, outcome and AC50 results are on record in PubChem BioAssay (EPA / NIEHS).

By AC50 is commonly meant the midpoint of the concentration-response curve, whichever way the signal moves.

Inconclusive results are not listed. The source made the active and inactive calls. How the source made its calls, unless noted: active means hit-call score of the fitted dose curve at least 0.9, where 1 is the maximum; inconclusive means response in the unintended direction; inactive means score below 0.9.

Test [1] is described as follows: ATG_TCF_b_cat_CIS: Attagene CIS-FACTORIAL HepG2 Assay for human T-Cell-Factor with beta-catenin (TCF/b-cat) (AID 2282965; active means hit-call score of the fitted dose curve at least 0.9, where 1 is the maximum; inactive means score below 0.9). As to conditions: HepG2 TCF/beta-catenin cis-reporter transcription, actives raise or lower the signal. In a few lines:
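Measured: reporter mRNA in HepG2 transiently transfected with cis-promoter reporter units, 24 h after chemical addition. Fitting was bidirectional, DMSO as negative control.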

The nature of test [2]: ATG_TAL_CIS: Attagene CIS-FACTORIAL HepG2 Assay for human TAL Basal Promoter (AID 2282966; active means hit-call score of the fitted dose curve at least 0.9, where 1 is the maximum; inactive means score below 0.9;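 further: background control endpoint measuring basal TAL promoter reporter mRNA not a specific factor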). Conditions: HepG2 Attagene cis-factorial TAL promoter reporter; actives raise or lower the signal. The method, boiled down: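 Fluorescence of labelled reporter cDNA fragments, resolved by capillary electrophoresis, gave the readout. Human HepG2 liver cells carried transiently transfected cis-element reporter units and were treated for 24 hours; activity was fitted bidirectionally against DMSO.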

Test [3] is described as follows: ATG_TGFb_CIS: Attagene CIS-FACTORIAL HepG2 Assay for human Transforming Growth Factor (TGF) (AID 2282967; active means hit-call score of the fitted dose curve at least 0.9, where 1 is the maximum; inactive means score below 0.9). Conditions: HepG2 Attagene CIS TGFb reporter, mRNA transcription; actives raise or lower the signal. The method, boiled down: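 HepG2 cells transiently transfected with cis-promoter-driven multiple reporter units measure endogenous TF activity; reporter mRNA quantified at 24 h by RT-PCR, FAM labeling, HpaI digestion and capillary electrophoresis. Bidirectional fit vs DMSO.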

The target in test [4] is Estrogen receptor (Homo sapiens) (UniProt P03372). The test can be described thus: ATG_ERa_TRANS: Attagene TRANS-FACTORIAL HepG2 Assay for human Estrogen Receptor alpha (ERa) (AID 2282970). Conditions: HepG2 Attagene TRANS ERa GAL4 reporter, mRNA. In a few lines: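 Human liver HepG2, transient transfection of multiple GAL4-UAS reporter units; TRANS format (exogenous NR-Gal4 chimera). 24 h dosing. Readout: reporter mRNA, RT-PCR, 6-FAM primer extension, HpaI digest, capillary electrophoresis. Positive direction vs DMSO.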

Test [5] addresses Steroid hormone receptor ERR1 (Homo sapiens) (UniProt P11474). The test can be described thus: ATG_ERRa_TRANS: Attagene TRANS-FACTORIAL HepG2 Assay for human Estrogen-Related Receptor alpha (ERRa) (AID 2282971). Conditions: HepG2 Attagene TRANS reporter, ERRa transactivation. In a few lines: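 Reporter transcript induction was quantified by RT-PCR and capillary electrophoresis of FAM-labelled, HpaI-cut products after 24 h treatment of HepG2 cells carrying transiently transfected GAL4-UAS reporter units and an exogenous ERRa-Gal4 fusion; activity scored as increase over DMSO.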

Test [6] addresses X-box-binding protein 1 (Homo sapiens) (UniProt P17861). The test can be described thus: ATG_Xbp1_CIS: Attagene CIS-FACTORIAL HepG2 Assay for human X-box Binding Protein 1 (XBP1) (AID 2282972; active means hit-call score of the fitted dose curve at least 0.9, where 1 is the maximum; inactive means score below 0.9). As to conditions: HepG2 XBP1 cis-element reporter, Attagene multiplex; actives raise or lower the signal. The method, boiled down:
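HepG2, transient MRTU transfection (cis-promoter driven), 24 h compound exposure. Total RNA → oligo(dT) RT → PCR → 6-FAM labeling → HpaI cut → CE. Bidirectional fit vs DMSO.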

Test [7] is described as follows: ATG_M_19_TRANS: Attagene TRANS-FACTORIAL HepG2 Assay for M19 Transcription Factor (Internal Marker) (AID 2282974). Conditions: HepG2 Attagene TRANS-FACTORIAL M19 internal marker reporter. In a few lines: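 HepG2 cells transiently transfected with multiple GAL4-UAS reporter transcription units were exposed to chemicals for 24 h. Reporter mRNA was read by RT-PCR, 6-FAM primer extension, HpaI digestion and capillary electrophoresis; gain of signal fitted relative to DMSO.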

Test [8] is described as follows: ATG_GAL4_TRANS: Attagene TRANS-FACTORIAL HepG2 Assay for GAL4 (Internal Marker) (AID 2282976). Conditions: HepG2 Attagene TRANS GAL4 internal marker reporter. In a few lines: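 First, HepG2 cells were transfected with reporter units under GAL4-UAS control. Next, they were treated with chemical for 24 h. Finally, RNA was reverse-transcribed, PCR-amplified, FAM-labelled and resolved by capillary electrophoresis, with induction scored against DMSO.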

Test [9] concerns the target Estrogen-related receptor gamma (Homo sapiens) (UniProt P62508). Put plainly: ATG_ERRg_TRANS: Attagene TRANS-FACTORIAL HepG2 Assay for human Estrogen-Related Receptor gamma (ERRg) (AID 2282977).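 Further: hits increase reporter signal over DMSO so potencies reflect activators.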 As to conditions: HepG2 Attagene TRANS reporter, ERRg transactivation. In a few lines: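 Transient HepG2 transfectants, 24 h compound exposure, GAL4-UAS reporter mRNA by RT-PCR/6-FAM labelling/capillary electrophoresis; positive direction vs DMSO.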

The target in test [10] is Oxysterols receptor LXR-beta (Homo sapiens) (UniProt P55055). The test can be described thus: ATG_LXRb_TRANS: Attagene TRANS-FACTORIAL HepG2 Assay for human Liver X Receptor beta (LXRb) (AID 2282981). Conditions: HepG2 Attagene TRANS GAL4-LXRb reporter, mRNA. In a few lines: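 Cells: HepG2, transiently transfected with GAL4-UAS reporter units plus LXRb-Gal4 fusion. Treatment: 24 h. Detection: reporter mRNA by RT-PCR, 6-FAM labelling, HpaI digestion, capillary electrophoresis.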

Test [11] has as its target Transcriptional activator Myb (Homo sapiens) (UniProt P10242). The test can be described thus: ATG_Myb_CIS: Attagene CIS-FACTORIAL HepG2 Assay for human Myeloblastosis (Myb) Proto-Oncogene Transcription Factor (AID 2282986; active means hit-call score of the fitted dose curve at least 0.9, where 1 is the maximum; inactive means score below 0.9). As to conditions: HepG2 Attagene CIS-FACTORIAL Myb reporter transcription; actives raise or lower the signal. In a few lines: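 HepG2 cells were transiently transfected with cis-regulated multiple reporter transcription units reflecting endogenous Myb activity, then exposed to compound for 24 hours. Reporter mRNA was measured by RT-PCR with capillary electrophoresis; bidirectional fitting versus DMSO baseline.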

Test [12] has as its target Glucocorticoid receptor (Homo sapiens) (UniProt P04150). Put plainly: ATG_GR_TRANS: Attagene TRANS-FACTORIAL HepG2 Assay for human Glucocorticoid Receptor (GR) (AID 2282978).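 Further: activators score as hits since higher reporter transcript over DMSO is fitted.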 Conditions: HepG2 Attagene TRANS GR reporter, mRNA transcription. The method, boiled down: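 HepG2 cells transiently transfected with multiplexed reporter units in which chimeric NR-GAL4 proteins drive GAL4-UAS reporters; 24 h compound exposure. Reporter mRNA measured by RT-PCR, 6-FAM labelling, HpaI digestion and capillary electrophoresis; gain-of-signal fitted versus DMSO.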

Test [13] concerns the target Bile acid receptor (Homo sapiens) (UniProt Q96RI1). The test can be described thus: ATG_FXR_TRANS: Attagene TRANS-FACTORIAL HepG2 Assay for Farnesoid X Receptor (FXR) (AID 2282979).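 Further: hits raise reporter mRNA above DMSO so AC50 marks FXR activation.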 As to conditions: HepG2 Attagene TRANS FXR-GAL4 reporter transcription. In a few lines:
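Transient transfection of HepG2 with multiplexed GAL4-UAS reporter units; exogenous FXR-GAL4 chimera. Dose 24 h → TriZol RNA → oligo(dT) RT → PCR, 6-FAM primer extension, HpaI cut → CE. Gain vs DMSO.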

Test [14] concerns the target Oxysterols receptor LXR-alpha (Homo sapiens) (UniProt Q13133). Put plainly: ATG_LXRa_TRANS: Attagene TRANS-FACTORIAL HepG2 Assay for human Liver X Receptor alpha (LXRa) (AID 2282980). As to conditions: HepG2 Attagene TRANS reporter, LXRa transactivation. In a few lines:
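Transfect HepG2 with GAL4-UAS multiplex reporter constructs (TRANS format, chimeric receptor-GAL4); treat 24 h; extract RNA, reverse-transcribe, PCR-amplify, FAM-label, HpaI-digest; resolve fragments by capillary electrophoresis. Upward response vs DMSO.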

The target of test [15] is Hepatocyte nuclear factor 4-alpha (Homo sapiens) (UniProt P41235). Put plainly: ATG_HNF4a_TRANS: Attagene TRANS-FACTORIAL HepG2 Assay for human Hepatocyte Nuclear Factor 4 alpha (HNF4a) (AID 2282982). Conditions: HepG2 HNF4a transactivation reporter, mRNA readout. The method, boiled down:
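Transfected HepG2 reporter cells are dosed for 24 h; reporter RNA is reverse-transcribed, amplified, fluorescently labelled and HpaI-digested before CE sizing. Positive-direction fit against DMSO.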

For test [16], the target named is Nuclear receptor subfamily 1 group I member 3 (Homo sapiens) (UniProt Q14994). Put plainly: ATG_CAR_TRANS: Attagene TRANS-FACTORIAL HepG2 Assay for human Constitutive Androstane Receptor (CAR) (AID 2282969).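 Further: activators raise reporter mRNA above DMSO so AC50 marks induction.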 As to conditions: HepG2 Attagene TRANS-FACTORIAL CAR reporter. The method, boiled down:
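Readout is reporter mRNA induction, quantified by fluorescent primer extension and capillary electrophoresis after RT-PCR. Cells were HepG2 transiently carrying chimeric NR-Gal4 constructs with GAL4-UAS reporters, treated for 24 h; activity scored upward from DMSO.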

The nature of test [17]: ATG_M_06_TRANS: Attagene TRANS-FACTORIAL HepG2 Assay for M06 Transcription Factor (Internal Marker) (AID 2282983).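 Further: reporter transcript level by RT-PCR then capillary electrophoresis fluorescence.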 Conditions: HepG2 Attagene TRANS M06 internal marker reporter. The method, boiled down: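 Transfect HepG2 with MRTUs → dose compounds 24 h → isolate RNA, oligo(dT) RT → PCR with reporter primers → 6-FAM primer extension → HpaI digest → CE fragment analysis. Positive direction vs DMSO.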

Test [18] in a line: ATG_M_32_TRANS: Attagene TRANS-FACTORIAL HepG2 Assay for M32 Transcription Factor (Internal Marker) (AID 2282984).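 Further: transcript level of a background control reporter unit measured by RT-PCR and capillary electrophoresis.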 Conditions: HepG2 Attagene TRANS M32 internal marker reporter. The method, boiled down: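 Using transiently transfected HepG2 cells exposed to test chemicals for 24 h, reporter transcripts are converted to labelled cDNA fragments and quantified by capillary electrophoresis. DMSO defines the activity baseline.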

For test [19], the target named is Nuclear receptor subfamily 4 group A member 2 (Homo sapiens) (UniProt P43354). Put plainly: ATG_NURR1_TRANS: Attagene TRANS-FACTORIAL HepG2 Assay for human Nuclear Receptor Related Protein 1 (NURR1) (AID 2282985). As to conditions: HepG2 Attagene TRANS reporter, mRNA readout. The method, boiled down:
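Cells: HepG2, transiently transfected. Exposure: 24 h. Detection: fluorescence of labelled RT-PCR products separated by capillary electrophoresis; upward fit versus DMSO.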

Hepatocyte nuclear factor 4-alpha (Homo sapiens), sequence (P41235 whole entry, looked up): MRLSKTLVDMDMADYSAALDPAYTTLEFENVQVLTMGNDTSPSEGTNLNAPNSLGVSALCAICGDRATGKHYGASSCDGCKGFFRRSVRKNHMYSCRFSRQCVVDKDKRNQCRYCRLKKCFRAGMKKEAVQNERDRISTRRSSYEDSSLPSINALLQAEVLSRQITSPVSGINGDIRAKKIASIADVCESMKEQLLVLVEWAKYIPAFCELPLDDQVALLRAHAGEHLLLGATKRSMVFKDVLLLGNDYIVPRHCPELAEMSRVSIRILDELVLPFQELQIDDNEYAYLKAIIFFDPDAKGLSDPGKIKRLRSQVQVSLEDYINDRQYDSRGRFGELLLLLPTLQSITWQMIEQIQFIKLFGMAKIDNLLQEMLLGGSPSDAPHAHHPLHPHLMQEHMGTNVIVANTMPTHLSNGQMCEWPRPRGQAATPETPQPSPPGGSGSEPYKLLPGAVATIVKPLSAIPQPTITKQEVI
Estrogen receptor (Homo sapiens), sequence (P03372 whole entry, looked up, the tested form may be a part): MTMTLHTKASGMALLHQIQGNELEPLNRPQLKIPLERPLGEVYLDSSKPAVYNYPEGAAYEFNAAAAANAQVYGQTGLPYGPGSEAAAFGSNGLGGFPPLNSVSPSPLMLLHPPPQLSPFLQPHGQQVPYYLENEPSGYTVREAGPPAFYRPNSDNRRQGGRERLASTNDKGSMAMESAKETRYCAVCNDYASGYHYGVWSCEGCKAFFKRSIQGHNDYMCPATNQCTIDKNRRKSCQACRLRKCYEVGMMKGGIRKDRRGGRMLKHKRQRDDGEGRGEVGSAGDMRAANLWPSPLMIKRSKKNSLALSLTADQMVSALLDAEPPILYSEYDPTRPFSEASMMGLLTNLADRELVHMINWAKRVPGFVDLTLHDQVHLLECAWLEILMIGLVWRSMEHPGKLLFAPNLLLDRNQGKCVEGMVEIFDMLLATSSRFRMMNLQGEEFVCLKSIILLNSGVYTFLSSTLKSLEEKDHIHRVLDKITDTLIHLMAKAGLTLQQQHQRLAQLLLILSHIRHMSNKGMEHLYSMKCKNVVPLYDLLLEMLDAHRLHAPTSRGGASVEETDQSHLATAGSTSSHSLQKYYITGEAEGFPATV
Glucocorticoid receptor (Homo sapiens), sequence (P04150 whole entry, looked up, the tested form may be a part): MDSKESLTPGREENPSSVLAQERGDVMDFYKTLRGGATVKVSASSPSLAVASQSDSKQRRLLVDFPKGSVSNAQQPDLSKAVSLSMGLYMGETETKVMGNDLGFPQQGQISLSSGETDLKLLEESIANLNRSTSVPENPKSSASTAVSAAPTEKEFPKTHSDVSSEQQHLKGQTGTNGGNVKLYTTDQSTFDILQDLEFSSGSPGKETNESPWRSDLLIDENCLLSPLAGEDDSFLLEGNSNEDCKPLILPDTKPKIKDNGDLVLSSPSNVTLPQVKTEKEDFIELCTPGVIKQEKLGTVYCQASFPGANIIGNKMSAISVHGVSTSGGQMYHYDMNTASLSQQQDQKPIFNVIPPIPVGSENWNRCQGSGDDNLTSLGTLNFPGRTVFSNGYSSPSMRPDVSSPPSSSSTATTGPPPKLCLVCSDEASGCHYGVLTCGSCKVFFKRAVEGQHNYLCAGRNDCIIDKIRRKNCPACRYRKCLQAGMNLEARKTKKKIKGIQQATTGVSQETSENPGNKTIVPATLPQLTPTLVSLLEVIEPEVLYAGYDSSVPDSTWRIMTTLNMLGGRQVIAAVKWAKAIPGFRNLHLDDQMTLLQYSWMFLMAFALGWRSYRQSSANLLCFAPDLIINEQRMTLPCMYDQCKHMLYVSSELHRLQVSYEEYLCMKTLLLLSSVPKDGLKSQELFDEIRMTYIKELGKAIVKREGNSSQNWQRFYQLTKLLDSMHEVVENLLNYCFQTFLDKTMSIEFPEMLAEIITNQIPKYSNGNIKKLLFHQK
Transcriptional activator Myb (Homo sapiens), sequence (P10242 whole entry, looked up): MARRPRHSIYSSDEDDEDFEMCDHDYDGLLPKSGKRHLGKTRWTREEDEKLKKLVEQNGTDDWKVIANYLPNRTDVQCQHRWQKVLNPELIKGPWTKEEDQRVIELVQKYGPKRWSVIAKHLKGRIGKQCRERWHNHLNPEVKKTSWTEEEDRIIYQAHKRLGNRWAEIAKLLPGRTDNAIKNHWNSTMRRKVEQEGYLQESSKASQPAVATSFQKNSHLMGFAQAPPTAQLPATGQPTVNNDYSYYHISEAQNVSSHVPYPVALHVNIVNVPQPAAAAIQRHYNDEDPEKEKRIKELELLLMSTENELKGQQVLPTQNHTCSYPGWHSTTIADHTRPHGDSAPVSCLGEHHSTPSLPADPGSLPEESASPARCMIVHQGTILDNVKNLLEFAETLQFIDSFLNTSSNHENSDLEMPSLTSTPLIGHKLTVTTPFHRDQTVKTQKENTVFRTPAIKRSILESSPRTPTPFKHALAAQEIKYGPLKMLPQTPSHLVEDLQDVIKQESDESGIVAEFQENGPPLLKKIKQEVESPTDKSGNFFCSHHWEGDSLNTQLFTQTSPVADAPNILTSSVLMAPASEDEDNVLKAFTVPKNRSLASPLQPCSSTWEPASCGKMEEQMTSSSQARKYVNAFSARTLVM
Oxysterols receptor LXR-alpha (Homo sapiens), sequence (Q13133 whole entry, looked up, the tested form may be a part): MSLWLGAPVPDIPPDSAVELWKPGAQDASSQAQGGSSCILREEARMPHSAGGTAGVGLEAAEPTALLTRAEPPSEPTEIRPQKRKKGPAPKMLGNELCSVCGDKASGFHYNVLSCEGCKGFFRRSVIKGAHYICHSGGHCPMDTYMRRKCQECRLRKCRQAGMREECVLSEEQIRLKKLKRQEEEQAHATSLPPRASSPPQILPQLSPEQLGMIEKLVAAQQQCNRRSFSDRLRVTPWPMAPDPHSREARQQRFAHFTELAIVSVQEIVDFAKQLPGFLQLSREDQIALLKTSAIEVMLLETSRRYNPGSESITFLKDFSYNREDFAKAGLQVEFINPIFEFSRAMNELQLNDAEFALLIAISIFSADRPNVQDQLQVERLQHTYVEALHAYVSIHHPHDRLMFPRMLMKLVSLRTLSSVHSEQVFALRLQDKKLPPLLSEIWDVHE
X-box-binding protein 1 (Homo sapiens), sequence (P17861 whole entry, looked up): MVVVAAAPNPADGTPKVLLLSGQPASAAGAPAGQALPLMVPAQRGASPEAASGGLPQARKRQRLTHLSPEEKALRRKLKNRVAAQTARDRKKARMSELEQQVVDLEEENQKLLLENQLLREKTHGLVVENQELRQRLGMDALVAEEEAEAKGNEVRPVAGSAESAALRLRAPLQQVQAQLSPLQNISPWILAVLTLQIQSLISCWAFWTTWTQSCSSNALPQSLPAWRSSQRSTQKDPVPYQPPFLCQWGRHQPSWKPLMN
Bile acid receptor (Homo sapiens), sequence (Q96RI1 whole entry, looked up, the tested form may be a part): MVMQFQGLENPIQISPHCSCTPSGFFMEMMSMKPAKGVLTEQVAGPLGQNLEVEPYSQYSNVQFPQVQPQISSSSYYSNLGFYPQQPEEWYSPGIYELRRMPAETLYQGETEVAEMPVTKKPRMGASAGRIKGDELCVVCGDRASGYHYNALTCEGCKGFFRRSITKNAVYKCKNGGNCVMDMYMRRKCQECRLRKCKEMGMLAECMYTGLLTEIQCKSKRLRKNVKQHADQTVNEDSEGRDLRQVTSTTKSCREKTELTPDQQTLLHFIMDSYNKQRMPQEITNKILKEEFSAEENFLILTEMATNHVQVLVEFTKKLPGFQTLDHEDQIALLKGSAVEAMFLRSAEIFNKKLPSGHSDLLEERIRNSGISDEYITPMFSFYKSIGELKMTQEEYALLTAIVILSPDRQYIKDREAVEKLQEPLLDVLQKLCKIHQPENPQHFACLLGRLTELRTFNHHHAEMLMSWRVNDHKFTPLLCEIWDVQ
Oxysterols receptor LXR-beta (Homo sapiens), sequence (P55055 whole entry, looked up, the tested form may be a part): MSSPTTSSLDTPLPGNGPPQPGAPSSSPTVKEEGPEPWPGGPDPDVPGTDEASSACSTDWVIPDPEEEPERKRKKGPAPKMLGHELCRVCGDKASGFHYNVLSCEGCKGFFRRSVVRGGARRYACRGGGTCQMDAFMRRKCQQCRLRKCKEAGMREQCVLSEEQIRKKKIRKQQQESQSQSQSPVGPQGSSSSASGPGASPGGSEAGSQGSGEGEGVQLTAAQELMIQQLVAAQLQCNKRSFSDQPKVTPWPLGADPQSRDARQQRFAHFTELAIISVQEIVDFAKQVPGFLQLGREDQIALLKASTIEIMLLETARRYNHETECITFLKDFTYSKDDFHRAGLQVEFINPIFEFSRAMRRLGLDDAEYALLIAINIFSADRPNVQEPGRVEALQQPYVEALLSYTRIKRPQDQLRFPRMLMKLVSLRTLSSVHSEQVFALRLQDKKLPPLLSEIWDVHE
Nuclear receptor subfamily 4 group A member 2 (Homo sapiens), sequence (P43354 whole entry, looked up): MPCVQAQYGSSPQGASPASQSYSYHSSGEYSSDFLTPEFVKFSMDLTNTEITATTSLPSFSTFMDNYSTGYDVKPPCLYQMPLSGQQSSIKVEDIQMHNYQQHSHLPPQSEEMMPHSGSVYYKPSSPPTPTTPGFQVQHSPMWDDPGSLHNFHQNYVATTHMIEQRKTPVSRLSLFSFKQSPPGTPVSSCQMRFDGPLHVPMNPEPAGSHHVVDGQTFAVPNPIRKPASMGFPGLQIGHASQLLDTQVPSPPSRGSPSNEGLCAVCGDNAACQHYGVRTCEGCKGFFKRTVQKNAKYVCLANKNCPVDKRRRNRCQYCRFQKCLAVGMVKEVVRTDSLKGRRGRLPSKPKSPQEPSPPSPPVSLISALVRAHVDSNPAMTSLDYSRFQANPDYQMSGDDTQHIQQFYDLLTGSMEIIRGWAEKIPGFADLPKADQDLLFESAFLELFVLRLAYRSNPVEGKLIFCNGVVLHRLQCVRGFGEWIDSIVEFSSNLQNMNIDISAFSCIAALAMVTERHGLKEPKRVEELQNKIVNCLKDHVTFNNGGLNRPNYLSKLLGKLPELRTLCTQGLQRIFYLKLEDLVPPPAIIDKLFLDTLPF

In the case of `CCC(C)(C)C1CCC(=O)CC1`, the molecule was classed as inactive in test [1], in test [2], in [3], in test [5], in [6] and in [7]. Further, the molecule was called inactive in test [8], in [9], in test [10] and in test [11]. In [4], the AC50 is 28.2 µM (active).
Regarding `O=C1OC2(c3ccc(O)cc3Oc3cc(O)ccc32)c2ccccc21`, the molecule was called inactive in test [1], in [2], in test [3], in [6], in test [7] and in test [12]. For the same molecule, the molecule was called inactive in test [13], in test [14], in [15] and in test [11]. In addition, in test [4], the AC50 was 27.7 µM (active).
On to `CCCCCCCCOS(=O)(=O)O`, for which the outcome in [1], in test [2], in test [3], in [16], in test [5] and in [6] was inactive. In addition, the result in test [8], in test [9], in [12], in test [13], in [17] and in [18] was inactive. For the same molecule, the outcome in test [11] was inactive. Moreover, the AC50 in test [4] was 100 µM (active).
As for `O=C(OCc1ccccc1)c1ccccc1O`, the molecule was called inactive in test [1], in [2], in test [3], in test [6], in [7] and in test [12]. For the same molecule, the molecule was called inactive in [10], in test [15], in test [18] and in test [11]. In test [4], the AC50 is 43 µM (active).
On to `C1CCCNCC1`, for which the molecule was classed as inactive in [1], in test [2], in [3], in test [16], in [6] and in test [7]. Further, the result in [8], in test [15], in [19] and in test [11] was inactive.
As to `NCCN1CCNCC1`, the molecule was classed as inactive in test [1], in [2], in test [3], in test [16], in test [4] and in test [7]. The outcome in test [10], in test [17], in test [18] and in [11] was inactive.
In the case of `O=C(O)C1=NN(c2ccc(S(=O)(=O)O)cc2)C(=O)C1`, the molecule was classed as inactive in test [1], in test [2], in [3], in test [4], in test [6] and in test [7]. Also, the call in [8], in test [12], in [14], in [10], in test [15] and in [18] was inactive. The molecule was classed as inactive in test [19] and in [11].
For the molecule `OC[C@H]1O[C@@H](O[C@H]2[C@H](O)[C@@H](O)[C@H](O)O[C@@H]2CO)[C@H](O)[C@@H](O)[C@H]1O`, the result in test [1], in test [2], in test [3], in test [16], in test [4] and in test [6] was inactive. Besides, the outcome in [7], in [8], in test [12], in test [13], in [14] and in [19] was inactive. Further, the molecule was classed as inactive in test [11].
As for `CCOC(=O)CC1(C)OCC(C)O1` (stereo not drawn), the molecule was classed as inactive in test [1], in test [2], in test [3], in test [16], in [4] and in test [6]. Also, the molecule was classed as inactive in test [8], in [17] and in [11].
